Measurements reported in PubChem BioAssay (NCI).
About 83,000 compounds went through this panel and 20% of them were active in at least one assay; those are over-represented in the sample as a whole.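 Compound tested at a single concentration for 48 hours in 96-well plates; a percent growth value below 10 was scored as active.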 Values without a mark were called inactive. The source made the active and inactive calls.

How the values were obtained:
Experiment in all cases: NCI-60 one-dose screen, 48 h (100 = growth as untreated, 0 = no growth, -100 = all killed)
Details in all cases: 10 µM unless noted
[1] = system: DU-145 prostate
[2] = system: K-562 leukemia
[3] = system: MALME-3M melanoma
[4] = system: MDA-MB-231 breast
[5] = system: RXF 393 renal
[6] = system: SF-268 CNS
[7] = system: SF-295 CNS
[8] = system: SF-539 CNS
[9] = system: UACC-257 melanoma
[10] = system: M14 melanoma
[11] = system: HCT-15 colon
[12] = system: HT29 colon
[13] = system: SNB-75 CNS
[14] = system: SNB-19 CNS
[15] = system: U251 CNS
[16] = system: PC-3 prostate
[17] = system: SK-MEL-5 melanoma
[18] = system: UACC-62 melanoma
[19] = system: LOX IMVI melanoma
[20] = system: SK-MEL-28 melanoma

Row | Structure (SMILES) | growth [1] | growth [2] | growth [3] | growth [4] | growth [5] | growth [6] | growth [7] | growth [8] | growth [9] | growth [10] | growth [11] | growth [12] | growth [13] | growth [14] | growth [15] | growth [16] | growth [17] | growth [18] | growth [19] | growth [20]
1 | N#Cc1cccc(C2C3=C(COC3=O)N(CCO)c3cc4c(cc32)OCO4)c1 (stereo not given) | 37.3% | 9.87% (active) | 49.6% | 59.4% | 41.5% | 40.3% | 4.98% (active) | 8.85% (active) | 55.3% | 14.5% | 26.1% | 6.62% (active) | 13% | 32.9% | 21.7% | 29.4% | 29.6% | 43.4% | 35.9% | 
2 | COc1ccc(/C=C(/C(=O)n2cnnn2)c2cc(OC)c(OC)c(OC)c2)cc1 | 25.1% | 15.3% | 62.5% | 36.7% | -4.36% (active) | 49% | -7.45% (active) | -7.92% (active) | 70.2% | -2.57% (active) | 15.5% | 8.2% (active) | 15.4% | 17.4% | 17.9% | 13.1% | 15.2% | 20.1% | 37% | 
3 | O=C(/C=C(O)/C=C/c1cccc2[nH]ccc12)/C=C/c1cccc2[nH]ccc12 | 95.6% | 14.5% | 69.4% | 73.8% | 87.4% | 89.5% | 95.5% | 90.4% | 86.4% | 38.9% | 61.5% | 38.4% | 92.2% | 72.6% | 45.2% | 66.8% | 76% | 68% | 63.7% | 
4 | COc1ccc(C(=O)Cn2c(C(=O)c3ccc(Cl)cc3)nc3ccccc32)cc1 | 98.3% | 45.7% | 70.7% | 65.5% | 14.2% | 66.7% | 51.8% | 91% | 70.8% | 14.8% | 33.6% | 51.2% | 53.8% | 74% | 65.3% | 68.9% | 41.9% | 54.1% | 74.8% | 71.2%
5 | C=CCN1C(=O)c2cccc3c(N4CCOCC4)ccc(c23)C1=O | 10.3% | 9.78% (active) | -3.28% (active) | 23.9% | -29.9% (active) | -23.9% (active) | 2.87% (active) | 0.495% (active) | -3.63% (active) | 0.387% (active) | -9.11% (active) | 6.76% (active) | 12.8% | 24.9% | 5.37% (active) | -21.3% (active) | -62.7% (active) | -24.7% (active) | 1.13% (active) | 5.67% (active)
6 | COc1ccc(/C=C2\COc3ccc(O)cc3C2=O)cc1 | 111% | 24% | 96.1% | 92.8% | 115% | 99.4% | 108% | 102% | 106% | 90.8% | 77.5% | 80.1% | 96.8% | 96.7% | 85.5% | 95.2% | 99.3% | 85.7% | 74.3% | 
7 | Cn1cc(-c2ccc(-c3cn(C)c4ccc(Cl)cc34)[nH]2)c2cc(Cl)ccc21 | 32% | -29.8% (active) | -59.1% (active) | -48.5% (active) | -51.3% (active) | -67.2% (active) | -15.1% (active) | -56.1% (active) | -34.7% (active) | -75.2% (active) | -66.3% (active) | 21.9% | -59.9% (active) | -68.5% (active) | -100% (active) | -56.5% (active) | -98.6% (active) | -82.3% (active) | -95.2% (active) | 
8 | COC(=O)c1cc(Br)ccc1O | 110% | 111% | 102% | 118% | 101% | 105% | 102% | 107% | 109% | 105% | 101% | 103% | 91.5% | 108% | 102% | 94.5% | 95.2% | 102% | 94.7% | 
9 | N#C/C(=C\c1ccc([N+](=O)[O-])cc1)n1nnc2cc(F)c(F)cc21 | 14.6% | 5.08% (active) | 33.1% | 8.32% (active) | -64.7% (active) | 31% | 98.1% | -33.7% (active) | 77.4% | 28.4% | -7.69% (active) | 0.57% (active) | 46.3% | 69% | 43.5% | -16% (active) | 81.3% | -43.7% (active) | -97.6% (active) | 101%
10 | COc1ccc(Oc2nc(Nc3ccc(N4CCOCC4)cc3)ncc2NC(=O)Nc2cc(OC)cc(OC)c2)cc1 | 12.8% | 19.9% | 7.76% (active) | 1.79% (active) | -29.2% (active) | 34.3% | 34.4% | -32.5% (active) | 35.9% | 21.4% | 82.9% | -32.8% (active) | 53.3% | 28.3% | -35.8% (active) | 11.6% | -32.8% (active) | -8.63% (active) | 24.1% | 5.33% (active)
11 | Cc1ccc(-c2nc3nc(-c4ccccc4)nc(N4CCCN(S(C)(=O)=O)CC4)c3o2)cc1 | 57.1% | 84.5% | 55.5% | 73.5% | 19.4% | 76% | 87.4% | 30.7% | 75.4% | 70.9% | 73.3% | 58.4% | 17.4% | 86.5% | 69.7% | 68.3% | 89.4% | 81.7% | 71.7% | 
12 | Cn1cc(-c2csc(-c3cn(CCCN4CCOCC4)c4ccccc34)n2)c2cccnc21 | 97.9% | 26.2% | 108% | 76.5% | 65.7% | 91.7% | 79.5% | 89.4% | 89.3% | 83.6% | 55.5% | 32.9% | 82.6% | 90.8% | 64.3% | 68% | 64.6% | 92.5% | 79% | 
13 | CCCC(CC)(C(=O)Nc1ccc2nc(C)cc(N)c2c1)C(=O)Nc1ccc2nc(C)cc(N)c2c1 | 111% | 102% | 105% | 100% | 117% | 113% | 108% | 102% | 99.7% | 96.6% | 110% | 99.1% | 100% | 103% | 107% | 95.8% | 99.5% | 102% | 100% | 110%
14 | CCSc1oc(C)nc1[P+](c1ccccc1)(c1ccccc1)c1ccccc1 | 29.5% | 19.8% | 31.1% | 49.1% | 50.9% | 25% | 35.1% | 59.1% | 11.8% | 33.1% | 92.1% | 16.7% | 35.1% | 19.3% | 20.2% | 19.6% | 1.8% (active) | 28.7% | 25.7% | 
15 | CC1=C(CCC(C)NCc2ccc(OCCCN3CCCCC3)cc2)C(C)(C)CCC1 (stereo not given) | -49.1% (active) | -46.6% (active) | -80.5% (active) | -73.4% (active) | -89.1% (active) | -76.8% (active) | -70% (active) | -85.3% (active) | -76.1% (active) | -81% (active) | -67.2% (active) | -81.9% (active) | -59.7% (active) | -45.7% (active) | -85.6% (active) | -56.1% (active) | -94.6% (active) | -77% (active) | -88.7% (active) | 
16 | COc1ccc(C(O)c2cc3c(N)c(C(=O)Nc4cccc(Cl)c4C)sc3nc2C)cc1 (stereo not given) | 3.08% (active) | 6.61% (active) | 41.7% | 1.27% (active) | 33.7% | 13.2% | 17.4% | -4.61% (active) | 44.1% | 7.3% (active) | 10.8% | -7.84% (active) | -11.4% (active) | 39% | 11.1% | 16.7% | -53.7% (active) | 24.6% | 22% | 57.7%
